The list is not random: actives were taken first. Their share in the collection is about 15%.
Gal4-VP16 FLuc – VP16 counterscreen qHTS for inhibitors of ROR gamma transcriptional activity. actives 3.5% (n = 310,000). Potency, µM (highest dose often 53.6 µM), without a hit: at the top dose activity, negative = inhibition, most hits filed as inhibitors. AID 2546, 2010. Drosophila S2 Gal4-VP16 UAS-luciferase, luminescence, 20 h;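 further: Gal4-VP16 expression switched on by copper sulfate through the metallothionein promoter; nearly all actives have a fitted effect of over 50% in size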
RORgamma inh – qHTS for inhibitors of ROR gamma transcriptional activity; Potency, µM (top dose mostly 53.6 µM), for the others: at the highest dose activity change, negative = inhibition, hits mostly inhibitors; Drosophila S2 Gal4-RORgamma UAS-luciferase reporter, 20 h; AID 2551, 2010; actives 5.4% (n = 310,000); Nuclear receptor ROR-gamma (Mus musculus), P51450; further: nearly all actives have a fitted effect of over 60% in size
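Read-out: Photinus luciferase luminescence; inhibitors lower reporter signal. Insect Schneider cells with Gal4-ROR gamma fusion under metallothionein promoter, UAS reporter; 700 uM final copper sulfate induction, 20 hr, ambient temperature.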
ELG1 repair inh – qHTS screen for small molecules that inhibit ELG1-dependent DNA repair in human embryonic kidney (HEK293T) cells expressing luciferase-tagged ELG1; HEK293T ELG1-luciferase reporter, luminescence, 16 h; DNA damage induced by 5-fluorouridine; Potency, µM (highest dose often 46.1 µM), without a hit: at the highest dose activity change, negative = inhibition, actives largely listed as inhibitors; actives 2.3% (n = 330,000); further: nearly all actives have a fitted effect of over 55% in size
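Overnight (16 hr) co-exposure of 2,000 cells/well to 5-fluorouridine and compound at 37 °C preceded detection. Luciferase was quantified via ONE-Glo luminescence; loss of signal denotes inhibition.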
TDP1 cell CPT – qHTS for Inhibitors of human tyrosyl-DNA phosphodiesterase 1 (TDP1): qHTS in cells in presence of CPT. chicken DT40 Tdp1-/-;hTDP1 cells + 20 nM CPT, ATP luminescence, 48 h. Potency, µM (top dose mostly 46.2 µM), inactives show top-dose activity change, negative = growth inhibition, actives largely listed as inhibitors. actives 12% (n = 420,000). AID 686979, 2013; further: nearly all actives have a fitted effect of over 55% in size
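Cell growth measured by CellTiter-Glo luminescence after a minimum 48 h, 37 C compound exposure with 20 nM CPT in Tdp1-knockout DT40 cells stably expressing hTDP1, seeded 400/well; qHTS titration format.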
12-LOX inh – Primary qHTS assay for inhibitors of human arachidonate 12S-lipoxygenase (ALOX12): Round 2. purified 12hLO, xylenol orange hydroperoxide absorbance. Potency, µM (top dose mostly 108 µM), without a hit: at the top dose activity change, negative = inhibition, hits mostly inhibitors. actives 1.1% (n = 580,000). Polyunsaturated fatty acid lipoxygenase ALOX12 (Homo sapiens), P18054
Target sequence (P18054 whole entry, looked up): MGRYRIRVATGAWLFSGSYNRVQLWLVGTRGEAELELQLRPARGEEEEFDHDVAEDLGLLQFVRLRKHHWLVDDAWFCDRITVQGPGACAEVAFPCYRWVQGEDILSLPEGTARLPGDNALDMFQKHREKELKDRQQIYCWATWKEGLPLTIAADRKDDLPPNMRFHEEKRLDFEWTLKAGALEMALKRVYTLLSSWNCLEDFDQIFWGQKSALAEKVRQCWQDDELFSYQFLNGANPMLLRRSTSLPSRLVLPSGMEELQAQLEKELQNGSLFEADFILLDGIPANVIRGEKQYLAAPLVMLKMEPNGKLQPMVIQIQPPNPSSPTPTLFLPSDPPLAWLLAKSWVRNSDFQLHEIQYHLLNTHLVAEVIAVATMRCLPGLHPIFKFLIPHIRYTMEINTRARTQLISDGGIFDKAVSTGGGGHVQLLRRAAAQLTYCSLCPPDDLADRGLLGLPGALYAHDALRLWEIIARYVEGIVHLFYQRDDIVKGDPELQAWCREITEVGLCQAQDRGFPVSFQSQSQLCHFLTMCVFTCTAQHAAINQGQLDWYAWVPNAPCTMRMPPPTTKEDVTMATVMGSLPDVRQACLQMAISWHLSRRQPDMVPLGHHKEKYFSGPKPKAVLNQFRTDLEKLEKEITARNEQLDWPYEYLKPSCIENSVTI
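Purified human 12hLO at 150 nM in 25 mM Hepes, 0.01% Triton X-100, pH 7.0, preincubated 15 min at room temperature with compound. Reaction started with 40 uM arachidonic acid, 30 min at room temperature. Hydroperoxide measured by Fe-xylenol orange, 573/405 nm absorbance ratio.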
TDP1 cell noCPT – qHTS for Inhibitors of human tyrosyl-DNA phosphodiesterase 1 (TDP1): qHTS in cells in absence of CPT | actives 15% (n = 420,000) | AID 686978, 2013 | Potency, µM (series often up to 46.2 µM), for inactives: top-dose activity change, negative = growth inhibition, usual class: inhibitors | DT40 Tdp1-/- hTDP1 cells, no CPT, ATP luminescence, 48 h; further: nearly all actives have a fitted effect of over 55% in size
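Cells were dispensed at 400 per well, compounds added by pin tool, plates incubated ≥48 hr at 37 °C, then CellTiter-Glo added for 30 min at room temperature before luminescence reading. Line: DT40 Tdp1-/- complemented with hTDP1; camptothecin omitted.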
* hit, by the source's call; [ ] = remark or other dose. The call rests on the fitted dose curve; in most records, active means well fitted curve in the direction sought with a large enough effect; inconclusive means small, poorly fitted or top-dose-only effect, or another doubt; inactive means no such curve, though single readings can be large; an effect the other way counts as inactive or inconclusive. On the % scale 0 is the no-effect control and ±100 the full control effect; potency means the concentration at half of the fitted maximal effect.

Screening CC1CC(NNC(=O)c2ccccc2)=Nc2ccccc2N1C (stereo not given) returned Gal4-VP16 FLuc 5µM*, RORgamma inh 1.8µM*, ELG1 repair inh -15%, TDP1 cell CPT 0%, 12-LOX inh -5% and TDP1 cell noCPT 11%.
CN1CCN(S(=O)(=O)c2cc(C(F)(F)F)ccc2Cl)CC1 was read as Gal4-VP16 FLuc -3%, RORgamma inh 5%, ELG1 repair inh 0%, TDP1 cell CPT 5%, 12-LOX inh -8% and TDP1 cell noCPT -2%.
`CCc1ccc(-c2cc(C)no2)cc1S(=O)(=O)NCc1ccc(OC)cc1` gave TDP1 cell CPT 0.92µM*, 12-LOX inh inconclusive and TDP1 cell noCPT 1µM*.
`CCSc1nc2c(c(=O)n(C)c(=O)n2C)n1Cc1ccc(Cl)cc1` gave TDP1 cell CPT 21µM*, 12-LOX inh 0% and TDP1 cell noCPT 18µM*.
For C=CC[C@@H](CC(=O)N(CCO)Cc1ccccc1)C(=O)N[C@H](COC(=O)[C@@H](CC=C)CC(=O)OC(C)(C)C)Cc1ccccc1 the results were ELG1 repair inh inconclusive, TDP1 cell CPT 18µM*, 12-LOX inh -1% and TDP1 cell noCPT inconclusive.
Screening Cc1cc(C)cc(N2CCC(NC(=O)c3cc(F)cc(F)c3)C2=O)c1 (stereo not given) returned 12-LOX inh -2%.
Screening COc1ccc(N(C(C)C(=O)Nc2ccc(S(=O)(=O)N3CCCCC3)cc2)S(C)(=O)=O)cc1 (stereo not given) returned Gal4-VP16 FLuc 9%, RORgamma inh 45%, ELG1 repair inh -1%, TDP1 cell CPT inconclusive, 12-LOX inh -33% and TDP1 cell noCPT 29µM*.
For COC(=O)[C@H](CC(C)C)NS(=O)(=O)N[C@@H](CC(C)C)C(=O)OC the results were ELG1 repair inh 20%, TDP1 cell CPT inconclusive, 12-LOX inh 9% and TDP1 cell noCPT -10%.
For CC(C)(C)S(=O)N1Cc2cc(C(=O)NCCCN3CCOCC3)nc(-c3cccc(-c4cc5ccccc5o4)c3)c2[C@@H]1CCO (stereo not given in full) the results were TDP1 cell CPT 13µM*, 12-LOX inh -24% and TDP1 cell noCPT 18µM*.
`CCN1/C(=C\C(=S)Nc2ccccc2)Sc2ccccc21` gave Gal4-VP16 FLuc inconclusive, RORgamma inh 4µM*, ELG1 repair inh inconclusive, TDP1 cell CPT 3.7µM*, 12-LOX inh 32µM* and TDP1 cell noCPT 3.3µM*.
CCOc1ccc(NC(=S)NN(C)C(=S)Nc2ccc(OCC)cc2)cc1 was read as Gal4-VP16 FLuc inconclusive, RORgamma inh 7.9µM*, ELG1 repair inh 2%, TDP1 cell CPT inconclusive, 12-LOX inh -29% and TDP1 cell noCPT inconclusive.
Cc1c(Cl)c([N+](=O)[O-])nn1CCCC(=O)Nc1sc2c(c1C#N)CCC2 was read as Gal4-VP16 FLuc -4%, RORgamma inh 16%, ELG1 repair inh -2%, TDP1 cell CPT -22%, 12-LOX inh inconclusive and TDP1 cell noCPT -23%.
For N#Cc1cccc(/C=C2\CCOc3cc(Br)ccc3C2=O)c1 the results were 12-LOX inh 4%.
Screening c1ccc(-c2nc(-c3cccc4ccccc34)c(Nc3ccc4ccccc4c3)o2)cc1 returned Gal4-VP16 FLuc 1% and RORgamma inh 5.6µM*.
`COc1ccc(CCNC(=O)Cn2c(-c3cccs3)cc3cc(F)ccc32)cc1OC` gave TDP1 cell CPT 7.3µM*, 12-LOX inh -14% and TDP1 cell noCPT 9.2µM*.
For Cc1ccccc1NC(=O)c1c2c(nc3ccccc13)C(=O)N(C1CCCCC1)C2 the results were TDP1 cell CPT inconclusive, 12-LOX inh -6% and TDP1 cell noCPT 21µM*.
For O=C(N/N=C/C=C/c1ccccc1)C1CC1c1ccccc1 (stereo not given) the results were Gal4-VP16 FLuc inconclusive, RORgamma inh inconclusive, ELG1 repair inh 5%, TDP1 cell CPT 18µM*, 12-LOX inh 4% and TDP1 cell noCPT 12µM*.
For COc1ccc(-c2ccc(C(=O)N[C@H](c3ccccn3)C3CC(O)C3)o2)cc1 (stereo not given in full) the results were 12-LOX inh 46%.
`COc1ccc(-n2c(C)nnc2SCc2nc(-c3ccccc3C)no2)cc1` gave 12-LOX inh -21%.
For CCNC(=S)N/N=C(\C)c1cccc(OC)c1 the results were Gal4-VP16 FLuc -25%, RORgamma inh 2.5µM*, ELG1 repair inh 12%, TDP1 cell CPT 2%, 12-LOX inh inconclusive and TDP1 cell noCPT 11%.
Screening O=c1[nH]nc(Cc2ncc(C(F)(F)F)cc2Cl)c2ccccc12 returned Gal4-VP16 FLuc -29%, RORgamma inh inconclusive, ELG1 repair inh -8%, TDP1 cell CPT inconclusive, 12-LOX inh 5% and TDP1 cell noCPT 16µM*.
For CS(=O)(=O)c1ncc(N(Cc2ccco2)Cc2ccco2)c(C(=O)Nc2ccccc2Br)n1 the results were TDP1 cell CPT inconclusive, 12-LOX inh -27% and TDP1 cell noCPT inconclusive.
Screening COc1ccccc1-c1nnc(SCC(=O)N(C)C2(c3ccccc3Cl)CCCCC2=O)n1C (stereo not given) returned 12-LOX inh 13%.
Screening COc1ccc(CC(N)c2csc(NC(=O)CCc3ccccc3)n2)cc1 (stereo not given) returned TDP1 cell CPT 23µM*, 12-LOX inh -7% and TDP1 cell noCPT 21µM*.
Screening CCOc1ccc(S(=O)(=O)Nc2cccc(-c3ccc(N4CCCC4)nn3)c2)cc1 returned TDP1 cell CPT 7.3µM*, 12-LOX inh inconclusive and TDP1 cell noCPT inconclusive.
